Values joined by “and” are separate entries in the source; they are usually repeats but may differ in a detail not shown here. Equal entries are not always repeated. Records with an inconclusive call do not appear. Entries that show only a call come without a potency. A number with no mark means an inactive call. Active and inactive are the calls of the source. Calls come from the whole dose curve; as a rule, active = well fitted curve in the direction sought with a large enough effect in the repeat runs; inconclusive = weak or mixed curves; inactive = no such curve, though single readings can be large; an effect the other way counts as inactive or inconclusive.
Assay: A CellTox Green Cytotoxicity Assay to monitor cytotoxicity in HEK293 cells - 40 hour (AID 1224871); note: nearly all actives have a fitted effect of over 45% in size
Details: CellTox Green fluorescence; series mostly up to 76.8 µM
How it was run: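 Homogeneous no-lysis format: HEK293 cell suspension mixed with CellTox Green reagent, seeded, incubated 5 h at 37 C/5% CO2, then dosed by pintool with compound in DMSO.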
Potency is the fitted concentration of half-maximal effect.

Compound	Potency	cytotoxicity increase
CCC(OC(C)=O)C(CC(C)NC)(c1ccccc1)c1ccccc1 (stereo not drawn)	62.2 µM (active)	–
c1ccc2nc(N3CCNCC3)ccc2c1	inactive	–
CC(C)[C@@H](Nc1ccc(C(F)(F)F)cc1Cl)C(=O)OC(C#N)c1cccc(Oc2ccccc2)c1 (stereo partly drawn)	inactive	–
Nc1ccc(N=Nc2ccccc2)cc1	inactive	–
CC(C)N(C(=O)CCl)c1ccccc1	inactive	–
O=C(N[C@@H]1N=C(c2ccccc2F)c2cccc3c2N(CC3)C1=O)c1cc2ccccc2[nH]1	6.01 µM (active)	–
CCO/N=C(\CC)C1=C(O)CC(c2c(C)cc(C)cc2C)CC1=O (stereo not drawn)	inactive	–
C#CCC1=C(C)C(OC(=O)C2C(C=C(C)C)C2(C)C)CC1=O (stereo not drawn)	inactive	–
C[C@@H]1CC2=CC(=O)CC[C@@H]2[C@H]2CC[C@@]3(C)[C@@H](CC[C@]3(C)O)[C@@H]21	inactive	–
CCN1CCC2(CC1)COc1cc3c(cc12)N(C(=O)c1ccc(-c2ccc(-c4nnc(C)o4)cc2C)cc1)CC3	40.3 µM (active)	–
CC(=O)[O-].CC(=O)[O-].CC(=O)[O-].[Sb+3]	–	2.55% [at 2.72 µM]
O=S(=O)(O)F	inactive	–
CC(C)(C)c1ccc(OP(=O)(Oc2ccccc2)Oc2ccccc2)cc1	inactive	–
CN1[C@@H]2CC[C@H]1CC(O)C2 (stereo partly drawn)	inactive	–
CN	inactive	–
CC(=O)O.CC(=O)O.CC(=O)O.CC(=O)O.CC(=O)O.CC(=O)O.CC(=O)O.O.O.[Cr].[Cr].[Cr]	inactive	–
COP(=O)(OC)O/C(=C\Cl)c1cc(Cl)c(Cl)cc1Cl	inactive	–
O=[N+]([O-])c1ccccc1-c1ccccc1	inactive	–
CCNc1nc(NC(C)C(C)C)nc(SC)n1 (stereo not drawn)	inactive	–

Assay: qHTS RealTime-Glo MT Cell Viability Assay in HEK293 cells - 16 hour (AID 1224872); note: nearly all actives have a fitted effect of over 50% in size
Details: RealTime-Glo luminescence; series mostly up to 76.8 µM
How it was run: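 Quantitative high-throughput screen of the Tox21 10K library in HEK293: cells and RealTime-Glo reagents plated together, compound added at 5 h, luminescence monitored through 40 h at 37 C.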

Compound	Potency
Cc1c([N+](=O)[O-])c(C)c([N+](=O)[O-])c(C(C)(C)C)c1[N+](=O)[O-]	inactive
Nc1ccccc1-c1ccccc1	inactive
CCCCn1cc[n+](C)c1 (tested in a mixture with another compound)	inactive
CCC(C)c1cccc(C(C)CC)c1O (stereo not drawn)	inactive
FC(F)C(F)(F)OCC(Cn1cncn1)c1ccc(Cl)cc1Cl (stereo not drawn)	24.4 µM (active)
CCOP(=O)(Sc1ccccc1)Sc1ccccc1	inactive
CCCCON=O	inactive
ClC1=C(Cl)[C@]2(Cl)[C@H]3[C@H]([C@@H]4C=C[C@H]3C4)[C@@]1(Cl)C2(Cl)Cl	43.6 µM (active) and 38.9 µM (active)
C=CCBr	inactive
[O-][Cl+3]([O-])([O-])O	inactive
CC(Cc1ccc2c(c1)OCO2)NO (stereo not drawn)	inactive
Cc1cccc(Cc2cnc[nH]2)c1C	inactive
COC(=O)c1ccccc1S(=O)(=O)NC(=O)Nc1nc(C)nc(OC)n1	inactive
COc1ccc2c3c1O[C@H]1[C@H](O)CC[C@H]4[C@@H](C2)N(C)CC[C@@]341	inactive
CSC(C)(C)/C=N/O	inactive
CNC(=O)CSP(=O)(OC)OC	inactive
CC(=O)C(Cl)C(=O)N(C)C (stereo not drawn)	inactive
CC(=O)[O-].CC(=O)[O-].CC(=O)[O-].[Cr+3]	inactive
COP(=S)(OC)Oc1ccc([N+](=O)[O-])c(C)c1	inactive
O=S1OCC2C(CO1)C1(Cl)C(Cl)=C(Cl)C2(Cl)C1(Cl)Cl (stereo not drawn)	19.5 µM (active) and 38.9 µM (active)

Assay: qHTS RealTime-Glo MT Cell Viability Assay in HepG2 cells - 8 hour (AID 1224873); note: nearly all actives have a fitted effect of over 55% in size
Details: RealTime-Glo luminescence; series mostly up to 76.8 µM
How it was run: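 HepG2 cells (600/well) mixed with RealTime-Glo MT reagent, settled 5 h at 37 C/5% CO2 before compound addition. Nonlytic NanoLuc luminescence from viable-cell prosubstrate reduction read repeatedly during 40 h treatment at 37 C.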

Compound	Potency
Cc1c([N+](=O)[O-])c(C)c([N+](=O)[O-])c(C(C)(C)C)c1[N+](=O)[O-]	inactive
Nc1ccccc1-c1ccccc1	inactive
CCCCn1cc[n+](C)c1 (tested in a mixture with another compound)	inactive
CCC(C)c1cccc(C(C)CC)c1O (stereo not drawn)	inactive
FC(F)C(F)(F)OCC(Cn1cncn1)c1ccc(Cl)cc1Cl (stereo not drawn)	54.6 µM (active)
CCO/N=C(\CC)C1=C(O)CC(c2c(C)cc(C)cc2C)CC1=O (stereo not drawn)	inactive
C#CCC1=C(C)C(OC(=O)C2C(C=C(C)C)C2(C)C)CC1=O (stereo not drawn)	inactive
CCOP(=O)(Sc1ccccc1)Sc1ccccc1	inactive
C[C@@H]1CC2=CC(=O)CC[C@@H]2[C@H]2CC[C@@]3(C)[C@@H](CC[C@]3(C)O)[C@@H]21	inactive
CCCCON=O	inactive
ClC1=C(Cl)[C@]2(Cl)[C@H]3[C@H]([C@@H]4C=C[C@H]3C4)[C@@]1(Cl)C2(Cl)Cl	49 µM (active)
C=CCBr	inactive
[O-][Cl+3]([O-])([O-])O	inactive
CC(Cc1ccc2c(c1)OCO2)NO (stereo not drawn)	inactive
Cc1cccc(Cc2cnc[nH]2)c1C	inactive
COC(=O)c1ccccc1S(=O)(=O)NC(=O)Nc1nc(C)nc(OC)n1	inactive
CC(C)(C)c1ccc(OP(=O)(Oc2ccccc2)Oc2ccccc2)cc1	inactive
COc1ccc2c3c1O[C@H]1[C@H](O)CC[C@H]4[C@@H](C2)N(C)CC[C@@]341	inactive
CSC(C)(C)/C=N/O	inactive
CNC(=O)CSP(=O)(OC)OC	inactive
CC(=O)C(Cl)C(=O)N(C)C (stereo not drawn)	inactive
CC(=O)[O-].CC(=O)[O-].CC(=O)[O-].[Cr+3]	inactive
COP(=S)(OC)Oc1ccc([N+](=O)[O-])c(C)c1	inactive
O=S1OCC2C(CO1)C1(Cl)C(Cl)=C(Cl)C2(Cl)C1(Cl)Cl (stereo not drawn)	48.9 µM (active)
